According to PubChem BioAssay (Tox21):
A number with no mark means an inactive call. Records with an inconclusive call do not appear. Entries that show only a call come without a potency. Active and inactive are the calls of the source. Unless noted, calls follow the shape of the dose curve; as a rule, active = well fitted curve in the direction sought with a large enough effect in the repeat runs; inconclusive = weak or mixed curves; inactive = no such curve, though single readings can be large; an effect the other way counts as inactive or inconclusive.

How the values were obtained:
[1] = qHTS assay for small molecules that induce genotoxicity in human embryonic kidney cells expressing luciferase-tagged ATAD5 (AID 651632); also: nearly all actives have a fitted effect of over 15% in size; also: potency is read from the fitted curve at half-maximal effect
In short: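 Quantitative HTS in HEK293T expressing luciferase-tagged ATAD5, whose levels rise upon DNA damage. Exposure ran 16 hr at 37C and 5% CO2, with luminescence read 30 min after Amplite addition at room temperature.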

[2] = qHTS assay for small molecule agonists of the p53 signaling pathway - cell viability (AID 651633; calls by dose curve;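 also: p53RE-bla HCT reporter cells with a stable beta-lactamase p53 reporter; nearly all actives have a fitted effect of over 30% in size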)
In short: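 Viability counter-read: CellTiter-Glo luminescence (30 min, room temperature) in the same p53RE-bla plates. These plates had been exposed to compounds for 16 h at 37 C.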

[3] = qHTS assay for small molecules that induce genotoxicity in human embryonic kidney cells expressing luciferase-tagged ATAD5 - cell viability (AID 651634; calls by dose curve; also: nearly all actives have a fitted effect of over 25% in size)
In short: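 After 15.5 hr incubation with compound at 37C, 5% CO2, HEK293T ATAD5-luciferase cells received CellTiter-Fluor reagent; fluorescence intensity was quantified following 30 min at 37C.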

[4] = qHTS assay to test for compound auto fluorescence at 590 nm (red) in HepG2 cells (AID 720674)
In short: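 Red autofluorescence (Ex/Em 540/590 nm, Rose Bengal sodium equivalents) was measured in HepG2 cells, 2,000 per well in MEM plus 10% FBS, plated overnight at 37 C. Readings were taken 1 hr after adding 23 nL compound or DMSO, at 37 C and 5% CO2.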

[5] = qHTS assay to test for compound auto fluorescence at 535 nm (green) in HepG2 cells (AID 720675)
[6] = qHTS assay to test for compound auto fluorescence at 460 nm (blue) in HEK293 cells (AID 720678)
In short: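 Triamterene serves as the blue fluorophore standard. Compound signal at 405/460 nm is read in HEK293 wells (2,000 cells, 10% dialyzed FBS) after overnight treatment at 37C.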

[7] = qHTS assay to test for compound auto fluorescence at 590 nm (red) in HEK293 cells (AID 720679)
In short: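 We plated HEK293 cells in 10% dialyzed FBS medium, let them adhere for 4-5 hr, then added 23 nL compound. Overnight at 37C and 5% CO2 preceded fluorescence measurement at 540/590nm.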

[8] = qHTS assay to test for compound auto fluorescence at 535 nm (green) in HEK293 cells (AID 720680)
[9] = qHTS assay to test for compound auto fluorescence at 460 nm (blue) in HEK293 cell free culture (AID 720681)
In short: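 Blue fluorescence (Ex 405/Em 460 nm, triamterene-equivalent) was read immediately after pin transfer of compound or DMSO into medium (DMEM, 10% FBS) without cells.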

[10] = qHTS assay to test for compound auto fluorescence at 535 nm (green) in HEK293 cell free culture (AID 720682)
In short: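 Intrinsic compound fluorescence is measured in culture medium containing 10% FBS, with excitation at 485 nm and detection at 535 nm, referenced to fluorescein.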

[11] = qHTS assay to test for compound auto fluorescence at 590 nm (red) in HEK293 cell free culture (AID 720683)
In short: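 Red-channel autofluorescence of compounds in culture medium (DMEM, 10% FBS), no cells, measured at 540/590 nm. Rose Bengal sodium is the reference fluorophore for equivalence.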

[12] = qHTS assay to test for compound auto fluorescence at 590 nm (red) in HepG2 cell free culture (AID 720684)
In short: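 Cell-free; medium MEM + 10% FBS; compound or DMSO added by pintool; read Ex 540/Em 590 nm; Rose Bengal sodium as red reference fluorophore.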

[13] = qHTS assay to test for compound auto fluorescence at 460 nm (blue) in HepG2 cell free culture (AID 720685)
In short: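 Cell-free plates of MEM plus 10% FBS received 23 nL compound or DMSO vehicle; blue-channel (405/460 nm) intensity scored against triamterene as reference fluorophore.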

[14] = qHTS assay to test for compound auto fluorescence at 535 nm (green) in HepG2 cell free culture (AID 720686)
[15] = qHTS assay to test for compound auto fluorescence at 460 nm (blue) in HepG2 cells (AID 720687)
In short: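 Blue-channel autofluorescence (Ex/Em 405/460 nm, triamterene-equivalent) was measured after 1 hr compound exposure at 37 C, 5% CO2. Cells were HepG2, plated overnight at 37 C in MEM plus 10% FBS.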

[16] = qHTS assay for small molecule disruptors of the mitochondrial membrane potential (AID 720635); also: potency is read from the fitted curve at half-maximal effect
In short: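 Mitochondrial membrane potential tracked with Mito-MPS dye, red aggregates (ex 540/em 590 nm) against green monomers (ex 490/em 535 nm). Compound treatment 1 hr at 37C, dye 30 min in HepG2.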

[17] = biological target: Glucocorticoid receptor (Homo sapiens) (UniProt P04150); test: qHTS assay to identify small molecule agonists of the glucocorticoid receptor (GR) signaling pathway (AID 720691; active = well fitted activation curve with a large enough effect in the signal ratio in the repeat runs, not every such curve was filed as active; the % refers to the signal ratio); conditions: GR-bla HeLa, beta-lactamase reporter ratio, 18 h; activation: at 62.4 µM (top of the series)
In short: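 Cells: GR-bla HeLa, endogenous GR with stably integrated GRE-beta-lactamase reporter. Treatment 18 h, 37 C, compounds delivered in DMSO. Detection via LiveBLAzer B/G FRET substrate, 2 h RT, fluorescence intensity.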

[18] = biological target: Glucocorticoid receptor (Homo sapiens) (UniProt P04150); test: qHTS assay to identify small molecule antagonists of the glucocorticoid receptor (GR) signaling pathway (AID 720692; active = well fitted inhibition curve with a large enough effect in the signal ratio in the repeat runs, not every such curve was filed as active; the % refers to the signal ratio; also: potency is read from the fitted curve at half-maximal effect)
In short: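 Quantitative HTS in antagonist format: HeLa cells expressing endogenous GR and a stably integrated GRE-bla reporter, stimulated with 5 nM dexamethasone (final) alongside test compounds for 18 h.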

[19] = qHTS assay for small molecule disruptors of the mitochondrial membrane potential - cell viability (AID 720634; calls by dose curve;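 also: human HepG2 liver cancer cells; nearly all actives have a fitted effect of over 20% in size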)
In short: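 ATP-based luminescent viability readout (CellTiter-Glo, 30 min, room temperature) in HepG2 cells multiplexed with the m-MPI membrane potential dye; compound exposure lasted 1 hr at 37 C.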

Chain of Glucocorticoid receptor (Homo sapiens) (P04150 whole entry, looked up): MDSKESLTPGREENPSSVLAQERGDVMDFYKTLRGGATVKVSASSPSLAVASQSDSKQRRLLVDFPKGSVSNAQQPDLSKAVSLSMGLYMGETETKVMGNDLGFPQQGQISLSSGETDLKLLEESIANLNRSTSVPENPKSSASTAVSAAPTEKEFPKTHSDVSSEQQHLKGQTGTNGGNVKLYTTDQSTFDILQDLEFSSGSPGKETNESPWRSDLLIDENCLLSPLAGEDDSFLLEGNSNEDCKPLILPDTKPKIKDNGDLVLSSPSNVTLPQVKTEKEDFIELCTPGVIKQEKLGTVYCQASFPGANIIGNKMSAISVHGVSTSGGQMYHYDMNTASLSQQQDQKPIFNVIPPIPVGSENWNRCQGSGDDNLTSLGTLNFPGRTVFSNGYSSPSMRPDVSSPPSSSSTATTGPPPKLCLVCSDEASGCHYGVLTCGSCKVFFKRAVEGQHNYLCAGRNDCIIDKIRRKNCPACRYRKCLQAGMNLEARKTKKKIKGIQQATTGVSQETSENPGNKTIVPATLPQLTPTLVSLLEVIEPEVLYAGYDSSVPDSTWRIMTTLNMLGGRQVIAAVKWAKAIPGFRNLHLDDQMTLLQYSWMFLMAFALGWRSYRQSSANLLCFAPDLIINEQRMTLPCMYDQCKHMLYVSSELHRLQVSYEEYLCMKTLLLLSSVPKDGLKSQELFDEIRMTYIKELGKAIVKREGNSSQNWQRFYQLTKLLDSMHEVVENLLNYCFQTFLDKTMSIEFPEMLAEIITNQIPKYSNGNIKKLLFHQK

Structure (SMILES)	Potency [1]	Potency [2]	Potency [3]	outcome [4]	Potency [5]	Potency [6]	outcome [7]	outcome [8]	Potency [9]	outcome [10]	outcome [11]	outcome [12]	Potency [13]	Potency [14]	Potency [15]	Potency [16]	Potency [17]	Potency [18]	Potency [19]
[O-][Cl+3]([O-])([O-])O	inactive	inactive	inactive	inactive	inactive	inactive	inactive	inactive	inactive	inactive	inactive	inactive	inactive	inactive	inactive				
CNC(=O)CSP(=O)(OC)OC	inactive	inactive	inactive	inactive	inactive		inactive	inactive	inactive	inactive	inactive	inactive	inactive	inactive	inactive	inactive	inactive	inactive	
Cc1ccc2cc3c(ccc4ccccc43)c3c2c1CC3	inactive				inactive	inactive	inactive	inactive	inactive		inactive	inactive	inactive	inactive	inactive	12.2 µM (active)	inactive	inactive	
CCCCCCCc1ccc(O)cc1	inactive	inactive		inactive	inactive		inactive	inactive	inactive	inactive	inactive	inactive	inactive	inactive	inactive	7.7 µM (active)	inactive		
O=C(N[C@@H]1N=C(c2ccccc2F)c2cccc3c2N(CC3)C1=O)c1cc2ccccc2[nH]1		inactive	inactive		inactive	inactive	inactive	inactive	inactive	inactive	inactive	inactive	inactive	inactive	inactive	8.41 µM (active)			inactive
CO/N=C(/C1=NOCCO1)c1ccccc1Oc1ncnc(Oc2ccccc2Cl)c1F	inactive		inactive	inactive	inactive	inactive	inactive	inactive	inactive		inactive	inactive	inactive	inactive	inactive	54.4 µM (active)	inactive	inactive	
CCc1cccc(C)c1N(C(=O)CCl)[C@@H](C)COC	inactive		inactive	inactive	inactive	inactive	inactive	inactive	inactive	inactive	inactive	inactive	inactive	inactive	inactive				
CN1CCc2cc(Cl)c(O)cc2[C@H]2c3ccccc3CC[C@@H]21		inactive	inactive	inactive	inactive	inactive	inactive	inactive	inactive	inactive	inactive	inactive	inactive	inactive	inactive		inactive		inactive
O=C(Nc1ccc(F)cc1F)c1cccnc1Oc1cccc(C(F)(F)F)c1	inactive		inactive	inactive	inactive	inactive	inactive	inactive	inactive	inactive	inactive	inactive	inactive	inactive	inactive	23.8 µM (active)	inactive	inactive	inactive
Nc1ccc(N=Nc2ccccc2)cc1	13.7 µM (active)	inactive		inactive	inactive	inactive	inactive	inactive	inactive	inactive	inactive	inactive	inactive	inactive	inactive		inactive	54.9 µM (active)	
O=[N+]([O-])C(Br)Br	inactive	inactive		inactive	inactive	inactive		inactive	inactive	inactive	inactive	inactive	inactive	inactive	inactive		inactive	inactive	
O=C(O)[C@H](O)[C@@H](O)C(=O)O	inactive		inactive		inactive	inactive		inactive	inactive	inactive	inactive	inactive	inactive	inactive	inactive				inactive
O=C(N[C@H]1N=C(c2ccccc2F)c2cccc3c2N(CC3)C1=O)c1cc2ccccc2[nH]1		inactive	inactive	inactive	inactive	inactive	inactive	inactive	inactive	inactive	inactive	inactive	inactive	inactive	inactive				inactive
ClCBr		inactive	inactive	inactive	inactive		inactive	inactive	inactive	inactive	inactive	inactive	inactive	inactive	inactive	inactive	inactive		inactive
CCO/N=C(\CC)C1=C(O)CC(c2c(C)cc(C)cc2C)CC1=O (configuration not stated)		inactive	inactive	inactive	inactive	inactive	inactive	inactive	inactive		inactive	inactive	inactive	inactive	inactive	12.2 µM (active)	inactive	inactive	inactive
CCC(C)c1cccc(C(C)CC)c1O (configuration not stated)	inactive		inactive	inactive	inactive	inactive	inactive	inactive	inactive		inactive	inactive	inactive	inactive	inactive	13.7 µM (active)			inactive
